According to the supplement of paper PMC11732987, “Enantioselective OTUD7B fragment discovery through chemoproteomics screening and high-throughput optimisation” (Communications Chemistry, 2025):
Values without a mark were called inactive.

Key:
Assay in all cases: log2 ratio of Biotin-Ahx-Ub-VS probe labelling (fragment/DMSO); higher = less target engagement (more negative = stronger competition), active = hit call of the paper (q ≤ 0.05, log2 ratio ≤ -1)
Settings in all cases: compound concentration: 200 uM; treatment time: 3 h
UniProt O00507 = target: UniProt O00507
Sequence of UniProt O00507 (O00507 whole entry, the tested form may be a part): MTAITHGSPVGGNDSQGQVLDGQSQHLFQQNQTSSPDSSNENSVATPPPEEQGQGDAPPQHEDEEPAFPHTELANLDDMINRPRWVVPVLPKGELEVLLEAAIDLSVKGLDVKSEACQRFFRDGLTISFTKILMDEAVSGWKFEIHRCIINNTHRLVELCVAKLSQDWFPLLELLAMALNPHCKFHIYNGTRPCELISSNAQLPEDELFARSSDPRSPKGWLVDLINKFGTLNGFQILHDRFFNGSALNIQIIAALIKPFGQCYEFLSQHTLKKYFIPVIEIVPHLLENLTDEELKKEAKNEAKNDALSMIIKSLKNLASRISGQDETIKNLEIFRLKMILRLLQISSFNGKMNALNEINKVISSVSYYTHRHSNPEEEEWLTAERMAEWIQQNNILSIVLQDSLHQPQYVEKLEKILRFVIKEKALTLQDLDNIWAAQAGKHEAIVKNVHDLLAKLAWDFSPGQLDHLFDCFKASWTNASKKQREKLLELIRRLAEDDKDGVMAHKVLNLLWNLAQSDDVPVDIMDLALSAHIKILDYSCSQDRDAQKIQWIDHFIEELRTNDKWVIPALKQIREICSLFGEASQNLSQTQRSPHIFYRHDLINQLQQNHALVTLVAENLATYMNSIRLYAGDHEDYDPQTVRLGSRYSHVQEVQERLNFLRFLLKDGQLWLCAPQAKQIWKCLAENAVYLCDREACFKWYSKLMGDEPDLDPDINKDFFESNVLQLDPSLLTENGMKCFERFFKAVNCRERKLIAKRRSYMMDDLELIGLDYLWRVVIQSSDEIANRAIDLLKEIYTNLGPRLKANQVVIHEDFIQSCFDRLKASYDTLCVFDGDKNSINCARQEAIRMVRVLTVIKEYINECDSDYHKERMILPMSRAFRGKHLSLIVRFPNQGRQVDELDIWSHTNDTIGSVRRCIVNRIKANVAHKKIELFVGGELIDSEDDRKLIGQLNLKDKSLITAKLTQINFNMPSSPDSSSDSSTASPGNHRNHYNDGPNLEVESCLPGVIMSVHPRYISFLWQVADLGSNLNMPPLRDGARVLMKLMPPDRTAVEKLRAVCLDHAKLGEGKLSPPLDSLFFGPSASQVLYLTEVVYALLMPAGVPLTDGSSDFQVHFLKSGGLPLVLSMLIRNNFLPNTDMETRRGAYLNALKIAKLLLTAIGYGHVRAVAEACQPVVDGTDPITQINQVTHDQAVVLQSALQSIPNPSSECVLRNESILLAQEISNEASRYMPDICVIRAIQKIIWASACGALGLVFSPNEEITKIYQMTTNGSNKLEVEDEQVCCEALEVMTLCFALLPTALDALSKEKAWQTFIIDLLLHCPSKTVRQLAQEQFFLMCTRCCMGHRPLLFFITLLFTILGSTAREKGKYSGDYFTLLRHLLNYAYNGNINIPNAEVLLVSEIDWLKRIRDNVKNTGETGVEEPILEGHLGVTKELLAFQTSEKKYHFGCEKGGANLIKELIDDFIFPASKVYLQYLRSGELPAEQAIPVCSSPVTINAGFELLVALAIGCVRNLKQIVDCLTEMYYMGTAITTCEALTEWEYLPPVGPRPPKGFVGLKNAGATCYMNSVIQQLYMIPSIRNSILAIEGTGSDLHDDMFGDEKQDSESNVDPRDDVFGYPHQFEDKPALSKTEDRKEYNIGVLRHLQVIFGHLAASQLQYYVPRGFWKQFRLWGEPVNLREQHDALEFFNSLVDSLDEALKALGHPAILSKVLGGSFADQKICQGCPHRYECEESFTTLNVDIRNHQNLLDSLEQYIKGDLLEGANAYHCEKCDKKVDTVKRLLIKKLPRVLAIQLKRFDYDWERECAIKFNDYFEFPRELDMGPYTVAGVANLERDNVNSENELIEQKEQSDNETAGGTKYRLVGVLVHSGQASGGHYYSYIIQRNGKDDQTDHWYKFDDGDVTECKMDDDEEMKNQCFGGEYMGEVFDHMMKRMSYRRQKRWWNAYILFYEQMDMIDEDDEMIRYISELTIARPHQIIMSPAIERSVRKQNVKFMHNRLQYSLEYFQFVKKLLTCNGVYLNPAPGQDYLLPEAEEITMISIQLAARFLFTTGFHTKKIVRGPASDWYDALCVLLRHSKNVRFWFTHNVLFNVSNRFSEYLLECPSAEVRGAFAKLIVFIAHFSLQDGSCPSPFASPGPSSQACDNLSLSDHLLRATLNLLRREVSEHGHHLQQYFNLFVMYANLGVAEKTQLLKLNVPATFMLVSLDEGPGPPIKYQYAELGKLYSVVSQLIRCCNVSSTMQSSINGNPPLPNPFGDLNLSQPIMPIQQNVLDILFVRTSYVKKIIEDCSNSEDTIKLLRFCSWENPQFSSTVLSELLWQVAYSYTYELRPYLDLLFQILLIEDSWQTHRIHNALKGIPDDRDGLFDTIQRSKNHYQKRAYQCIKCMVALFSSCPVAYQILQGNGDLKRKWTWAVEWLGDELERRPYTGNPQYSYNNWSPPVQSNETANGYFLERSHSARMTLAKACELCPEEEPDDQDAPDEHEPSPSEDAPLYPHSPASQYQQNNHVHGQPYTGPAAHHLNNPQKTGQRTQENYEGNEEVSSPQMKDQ
Summary of the method: (§1)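 Triplicate samples of HEK293T lysate, 495 µg each, received fragment at 200 µM or vehicle for 3 h, followed by Biotin-Ahx-Ub-VS (0.5 µM final) for 1 h. After NeutrAvidin enrichment of labelled DUBs and LysC/trypsin digestion, peptides were run by diaPASEF LC-MS/MS. The values are average log2 fragment/vehicle ratios from global-median-normalised Spectronaut label-free quantities, tested by unpaired t-test on proteins having ≥2 unique peptides.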

UniProt P51784 = target: UniProt P51784
Sequence of UniProt P51784 (P51784 whole entry): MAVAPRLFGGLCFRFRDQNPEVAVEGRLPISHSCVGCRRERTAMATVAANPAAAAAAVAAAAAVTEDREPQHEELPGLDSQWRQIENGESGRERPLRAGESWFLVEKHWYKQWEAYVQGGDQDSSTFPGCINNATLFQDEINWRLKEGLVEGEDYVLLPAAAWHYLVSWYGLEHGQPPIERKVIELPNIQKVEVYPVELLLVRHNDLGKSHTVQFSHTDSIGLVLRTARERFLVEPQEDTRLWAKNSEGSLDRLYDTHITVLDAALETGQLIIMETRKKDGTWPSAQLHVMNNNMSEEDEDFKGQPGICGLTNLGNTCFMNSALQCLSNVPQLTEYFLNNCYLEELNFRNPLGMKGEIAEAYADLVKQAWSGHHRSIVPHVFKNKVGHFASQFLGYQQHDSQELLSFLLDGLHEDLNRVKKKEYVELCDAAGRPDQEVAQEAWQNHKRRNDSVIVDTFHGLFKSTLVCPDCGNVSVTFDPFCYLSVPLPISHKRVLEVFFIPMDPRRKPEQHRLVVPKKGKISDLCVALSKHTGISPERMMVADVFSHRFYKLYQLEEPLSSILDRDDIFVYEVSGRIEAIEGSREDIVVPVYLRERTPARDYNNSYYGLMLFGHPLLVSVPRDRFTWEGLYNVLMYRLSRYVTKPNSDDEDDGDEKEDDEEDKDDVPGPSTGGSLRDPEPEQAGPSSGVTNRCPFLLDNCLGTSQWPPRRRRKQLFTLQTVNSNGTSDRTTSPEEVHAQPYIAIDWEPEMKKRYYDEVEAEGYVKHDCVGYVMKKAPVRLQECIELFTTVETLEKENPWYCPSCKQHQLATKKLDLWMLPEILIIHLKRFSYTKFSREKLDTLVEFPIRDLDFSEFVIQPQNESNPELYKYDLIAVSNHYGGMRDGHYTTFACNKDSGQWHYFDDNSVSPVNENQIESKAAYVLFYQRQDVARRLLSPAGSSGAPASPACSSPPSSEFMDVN
Summary of the method: as §1

UniProt Q5T2D3 = target: T1, UniProt Q5T2D3
T1 sequence (whole entry): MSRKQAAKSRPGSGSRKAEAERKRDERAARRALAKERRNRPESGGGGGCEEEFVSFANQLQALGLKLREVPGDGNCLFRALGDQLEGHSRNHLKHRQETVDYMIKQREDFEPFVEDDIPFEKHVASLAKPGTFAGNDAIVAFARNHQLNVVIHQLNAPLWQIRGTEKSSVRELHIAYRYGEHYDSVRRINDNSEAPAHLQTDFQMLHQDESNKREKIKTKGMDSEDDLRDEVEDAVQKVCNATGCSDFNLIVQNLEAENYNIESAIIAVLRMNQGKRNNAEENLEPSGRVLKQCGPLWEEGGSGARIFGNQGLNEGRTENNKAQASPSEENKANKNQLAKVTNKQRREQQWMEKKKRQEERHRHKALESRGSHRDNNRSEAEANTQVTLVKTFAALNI
Summary of the method: as §1

UniProt Q8TE49 = target: T2, UniProt Q8TE49
T2 sequence (whole entry): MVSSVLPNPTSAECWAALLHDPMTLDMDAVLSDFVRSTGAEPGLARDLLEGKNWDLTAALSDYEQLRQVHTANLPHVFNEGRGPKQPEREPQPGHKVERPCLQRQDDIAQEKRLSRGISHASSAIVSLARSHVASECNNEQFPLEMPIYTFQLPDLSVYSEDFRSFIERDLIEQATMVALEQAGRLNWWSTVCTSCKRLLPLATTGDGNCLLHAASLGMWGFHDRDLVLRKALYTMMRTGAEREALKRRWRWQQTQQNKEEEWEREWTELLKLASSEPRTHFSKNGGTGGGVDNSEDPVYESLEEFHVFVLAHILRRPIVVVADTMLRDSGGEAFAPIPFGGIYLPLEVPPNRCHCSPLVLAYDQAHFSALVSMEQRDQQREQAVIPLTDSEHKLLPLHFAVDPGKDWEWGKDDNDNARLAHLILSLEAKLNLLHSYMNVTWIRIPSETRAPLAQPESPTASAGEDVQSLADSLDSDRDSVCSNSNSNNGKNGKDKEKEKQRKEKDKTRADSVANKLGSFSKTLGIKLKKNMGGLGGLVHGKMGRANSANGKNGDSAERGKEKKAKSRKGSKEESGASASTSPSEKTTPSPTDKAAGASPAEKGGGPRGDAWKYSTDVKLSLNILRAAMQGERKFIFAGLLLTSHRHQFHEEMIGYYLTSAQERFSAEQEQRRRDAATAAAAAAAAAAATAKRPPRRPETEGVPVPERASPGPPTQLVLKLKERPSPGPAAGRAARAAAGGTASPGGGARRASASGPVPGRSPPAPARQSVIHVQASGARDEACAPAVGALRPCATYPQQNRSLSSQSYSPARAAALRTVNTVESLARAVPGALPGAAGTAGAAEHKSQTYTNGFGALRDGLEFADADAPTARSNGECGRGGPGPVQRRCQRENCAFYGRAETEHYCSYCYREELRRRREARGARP
Summary of the method: as §1

UniProt Q9P2H5 = target: T3, UniProt Q9P2H5
T3 sequence (whole entry): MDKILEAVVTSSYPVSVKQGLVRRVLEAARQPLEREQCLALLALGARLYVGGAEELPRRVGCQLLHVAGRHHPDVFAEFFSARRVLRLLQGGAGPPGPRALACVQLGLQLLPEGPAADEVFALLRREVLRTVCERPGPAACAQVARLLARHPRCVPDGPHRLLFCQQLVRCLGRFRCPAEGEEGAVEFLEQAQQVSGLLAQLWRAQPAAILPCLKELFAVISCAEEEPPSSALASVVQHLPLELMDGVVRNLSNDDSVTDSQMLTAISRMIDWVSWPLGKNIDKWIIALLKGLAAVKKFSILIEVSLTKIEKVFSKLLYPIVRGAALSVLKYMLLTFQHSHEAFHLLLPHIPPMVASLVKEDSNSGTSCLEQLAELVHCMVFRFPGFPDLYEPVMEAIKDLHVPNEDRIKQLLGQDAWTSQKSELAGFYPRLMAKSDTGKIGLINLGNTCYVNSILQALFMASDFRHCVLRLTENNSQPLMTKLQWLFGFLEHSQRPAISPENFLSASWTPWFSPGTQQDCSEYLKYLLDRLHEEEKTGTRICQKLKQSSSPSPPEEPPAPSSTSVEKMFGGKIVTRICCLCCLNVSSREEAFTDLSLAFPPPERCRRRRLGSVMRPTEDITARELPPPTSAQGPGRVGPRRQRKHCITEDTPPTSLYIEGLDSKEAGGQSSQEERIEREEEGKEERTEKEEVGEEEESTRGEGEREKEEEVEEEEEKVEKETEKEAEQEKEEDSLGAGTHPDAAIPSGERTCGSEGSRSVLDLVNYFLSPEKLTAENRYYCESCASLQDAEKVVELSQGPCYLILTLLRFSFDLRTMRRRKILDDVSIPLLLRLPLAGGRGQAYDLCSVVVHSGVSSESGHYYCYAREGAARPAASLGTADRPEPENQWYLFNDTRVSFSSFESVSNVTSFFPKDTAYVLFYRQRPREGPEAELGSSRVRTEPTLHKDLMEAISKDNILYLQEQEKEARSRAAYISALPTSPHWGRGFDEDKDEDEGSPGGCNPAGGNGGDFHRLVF
Summary of the method: as §1

UniProt Q9UGI0 = target: T4, UniProt Q9UGI0
T4 sequence (whole entry): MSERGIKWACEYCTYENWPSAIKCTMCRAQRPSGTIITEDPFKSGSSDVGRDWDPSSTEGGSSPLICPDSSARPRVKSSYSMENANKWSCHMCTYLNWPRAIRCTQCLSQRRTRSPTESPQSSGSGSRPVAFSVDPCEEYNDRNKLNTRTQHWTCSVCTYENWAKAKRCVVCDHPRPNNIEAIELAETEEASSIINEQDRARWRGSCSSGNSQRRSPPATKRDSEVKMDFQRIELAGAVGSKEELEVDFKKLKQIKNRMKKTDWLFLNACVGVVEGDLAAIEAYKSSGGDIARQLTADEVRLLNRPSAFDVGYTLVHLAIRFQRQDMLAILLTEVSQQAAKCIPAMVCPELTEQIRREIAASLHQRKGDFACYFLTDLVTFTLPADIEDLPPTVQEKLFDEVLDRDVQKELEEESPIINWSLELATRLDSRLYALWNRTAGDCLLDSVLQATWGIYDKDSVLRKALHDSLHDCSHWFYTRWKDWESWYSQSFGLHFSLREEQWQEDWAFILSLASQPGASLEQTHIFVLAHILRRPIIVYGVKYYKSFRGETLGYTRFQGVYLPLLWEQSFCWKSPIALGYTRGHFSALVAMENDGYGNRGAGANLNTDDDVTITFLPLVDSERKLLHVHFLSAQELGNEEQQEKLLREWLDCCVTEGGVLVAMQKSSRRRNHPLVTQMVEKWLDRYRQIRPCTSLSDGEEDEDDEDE
Summary of the method: as §1

YOD1 = target: T5, YOD1 (UniProt Q5VVQ6)
T5 sequence (whole entry): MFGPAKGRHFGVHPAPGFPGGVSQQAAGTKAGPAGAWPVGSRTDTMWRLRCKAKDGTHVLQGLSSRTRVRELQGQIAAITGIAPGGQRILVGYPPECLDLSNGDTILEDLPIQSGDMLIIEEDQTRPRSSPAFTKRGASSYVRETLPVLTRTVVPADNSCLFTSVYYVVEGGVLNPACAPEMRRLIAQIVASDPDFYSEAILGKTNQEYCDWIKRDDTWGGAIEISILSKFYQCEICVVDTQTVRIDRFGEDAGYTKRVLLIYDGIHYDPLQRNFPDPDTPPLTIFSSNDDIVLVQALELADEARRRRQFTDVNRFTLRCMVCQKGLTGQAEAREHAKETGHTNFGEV
Summary of the method: as §1

CC1CN(c2ccc(NC(=O)CCl)cc2)CC(C)O1 (stereo not drawn)
log2 ratio of Biotin-Ahx-Ub-VS probe labelling (UniProt O00507): -0.0662 | log2 ratio of Biotin-Ahx-Ub-VS probe labelling (UniProt P51784): 0.0387 | log2 ratio of Biotin-Ahx-Ub-VS probe labelling (UniProt Q5T2D3): -0.298 | log2 ratio of Biotin-Ahx-Ub-VS probe labelling (UniProt Q8TE49): -0.392 | log2 ratio of Biotin-Ahx-Ub-VS probe labelling (UniProt Q9P2H5): -0.0224 | log2 ratio of Biotin-Ahx-Ub-VS probe labelling (UniProt Q9UGI0): -0.221 | log2 ratio of Biotin-Ahx-Ub-VS probe labelling (YOD1): -0.123

Cc1ccc(-c2nnc(C)[nH]2)c(NC(=O)CCl)c1
log2 ratio of Biotin-Ahx-Ub-VS probe labelling (UniProt O00507): -0.0161 | log2 ratio of Biotin-Ahx-Ub-VS probe labelling (UniProt P51784): 0.126 | log2 ratio of Biotin-Ahx-Ub-VS probe labelling (UniProt Q5T2D3): -0.148 | log2 ratio of Biotin-Ahx-Ub-VS probe labelling (UniProt Q8TE49): -0.185 | log2 ratio of Biotin-Ahx-Ub-VS probe labelling (UniProt Q9P2H5): 0.245 | log2 ratio of Biotin-Ahx-Ub-VS probe labelling (UniProt Q9UGI0): -0.97 | log2 ratio of Biotin-Ahx-Ub-VS probe labelling (YOD1): -0.102

O=C(CCl)N1CCCC1c1ccsc1 (stereo not drawn)
log2 ratio of Biotin-Ahx-Ub-VS probe labelling (UniProt O00507): -0.118 | log2 ratio of Biotin-Ahx-Ub-VS probe labelling (UniProt P51784): -0.115 | log2 ratio of Biotin-Ahx-Ub-VS probe labelling (UniProt Q5T2D3): -0.188 | log2 ratio of Biotin-Ahx-Ub-VS probe labelling (UniProt Q8TE49): -0.72 | log2 ratio of Biotin-Ahx-Ub-VS probe labelling (UniProt Q9P2H5): -0.412 | log2 ratio of Biotin-Ahx-Ub-VS probe labelling (UniProt Q9UGI0): -1.53 (active) | log2 ratio of Biotin-Ahx-Ub-VS probe labelling (YOD1): 0.14

Cc1cc(CC(C)NC(=O)CCl)n[nH]1 (stereo not drawn)
log2 ratio of Biotin-Ahx-Ub-VS probe labelling (UniProt O00507): -0.165 | log2 ratio of Biotin-Ahx-Ub-VS probe labelling (UniProt P51784): -0.131 | log2 ratio of Biotin-Ahx-Ub-VS probe labelling (UniProt Q5T2D3): -0.595 | log2 ratio of Biotin-Ahx-Ub-VS probe labelling (UniProt Q8TE49): 0.0154 | log2 ratio of Biotin-Ahx-Ub-VS probe labelling (UniProt Q9P2H5): -0.232 | log2 ratio of Biotin-Ahx-Ub-VS probe labelling (UniProt Q9UGI0): -0.68 | log2 ratio of Biotin-Ahx-Ub-VS probe labelling (YOD1): 0.241

O=C(CCl)N1CCC(C(=O)N2CCCCCC2)CC1
log2 ratio of Biotin-Ahx-Ub-VS probe labelling (UniProt O00507): 0.0804 | log2 ratio of Biotin-Ahx-Ub-VS probe labelling (UniProt P51784): 0.0166 | log2 ratio of Biotin-Ahx-Ub-VS probe labelling (UniProt Q5T2D3): -0.255 | log2 ratio of Biotin-Ahx-Ub-VS probe labelling (UniProt Q8TE49): -0.488 | log2 ratio of Biotin-Ahx-Ub-VS probe labelling (UniProt Q9P2H5): -0.287 | log2 ratio of Biotin-Ahx-Ub-VS probe labelling (UniProt Q9UGI0): -0.0376 | log2 ratio of Biotin-Ahx-Ub-VS probe labelling (YOD1): 0.016

Cl.O=C(CCl)N1CCCC(c2ncc[nH]2)C1 (stereo not drawn)
log2 ratio of Biotin-Ahx-Ub-VS probe labelling (UniProt O00507): 0.0496 | log2 ratio of Biotin-Ahx-Ub-VS probe labelling (UniProt P51784): 0.000136 | log2 ratio of Biotin-Ahx-Ub-VS probe labelling (UniProt Q5T2D3): -0.124 | log2 ratio of Biotin-Ahx-Ub-VS probe labelling (UniProt Q8TE49): -0.0422 | log2 ratio of Biotin-Ahx-Ub-VS probe labelling (UniProt Q9P2H5): 0.113 | log2 ratio of Biotin-Ahx-Ub-VS probe labelling (UniProt Q9UGI0): -0.517 | log2 ratio of Biotin-Ahx-Ub-VS probe labelling (YOD1): -0.0255

N#Cc1cnn(-c2ccccc2)c1NC(=O)CCl
log2 ratio of Biotin-Ahx-Ub-VS probe labelling (UniProt O00507): -0.331 | log2 ratio of Biotin-Ahx-Ub-VS probe labelling (UniProt P51784): -0.12 | log2 ratio of Biotin-Ahx-Ub-VS probe labelling (UniProt Q5T2D3): -0.209 | log2 ratio of Biotin-Ahx-Ub-VS probe labelling (UniProt Q8TE49): -1.4 (active) | log2 ratio of Biotin-Ahx-Ub-VS probe labelling (UniProt Q9P2H5): -0.407 | log2 ratio of Biotin-Ahx-Ub-VS probe labelling (UniProt Q9UGI0): -1.04 (active) | log2 ratio of Biotin-Ahx-Ub-VS probe labelling (YOD1): -0.327

O=C(CCl)N1CCC(S(=O)(=O)c2ccc(F)cc2)CC1
log2 ratio of Biotin-Ahx-Ub-VS probe labelling (UniProt O00507): 0.0377 | log2 ratio of Biotin-Ahx-Ub-VS probe labelling (UniProt P51784): -0.0572 | log2 ratio of Biotin-Ahx-Ub-VS probe labelling (UniProt Q5T2D3): -0.0766 | log2 ratio of Biotin-Ahx-Ub-VS probe labelling (UniProt Q8TE49): -0.856 | log2 ratio of Biotin-Ahx-Ub-VS probe labelling (UniProt Q9P2H5): -0.104 | log2 ratio of Biotin-Ahx-Ub-VS probe labelling (UniProt Q9UGI0): -0.887 | log2 ratio of Biotin-Ahx-Ub-VS probe labelling (YOD1): 0.119

Cc1ccc(C(=O)NCCNC(=O)CCl)cc1
log2 ratio of Biotin-Ahx-Ub-VS probe labelling (UniProt O00507): -0.256 | log2 ratio of Biotin-Ahx-Ub-VS probe labelling (UniProt P51784): 0.00304 | log2 ratio of Biotin-Ahx-Ub-VS probe labelling (UniProt Q5T2D3): -0.199 | log2 ratio of Biotin-Ahx-Ub-VS probe labelling (UniProt Q8TE49): -0.373 | log2 ratio of Biotin-Ahx-Ub-VS probe labelling (UniProt Q9P2H5): -0.35 | log2 ratio of Biotin-Ahx-Ub-VS probe labelling (UniProt Q9UGI0): -0.456 | log2 ratio of Biotin-Ahx-Ub-VS probe labelling (YOD1): -0.0895
